# Data published in PubChem BioAssay (NCATS).
# Records with an inconclusive call do not appear. Where a call stands in place of a potency, no number is given. The source made the active and inactive calls. Unless noted, calls come from the whole dose curve; as a rule, active = well fitted curve in the direction sought with a large enough effect; inconclusive = small, poorly fitted or top-dose-only effect, or another doubt; inactive = no such curve, though single readings can be large; an effect the other way counts as inactive or inconclusive.
# How the values were obtained:
# [1] = molecular target: ATP-dependent 6-phosphofructokinase (Trypanosoma brucei brucei) (UniProt O15648); experiment: qHTS Assay to Find Inhibitors of T. brucei phosphofructokinase: hit validation (AID 492961);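 note: luminescence reports ADP formed as PFK phosphorylates fructose-6-phosphate with ATP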
# Procedure, shortened: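 Reaction: 0.1 M triethanolamine pH 8.0, 5 mM MgCl2, F6P 0.5 mM, ATP 0.1 mM, PFK 1.25 nM, 45 min RT. Read-out: ADP-Glo luminescence. Analysis: concentration-response fits, classed by r2 and efficacy.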
# [2] = qHTS Validation Assay to Find Inhibitors of Chronic Active B-Cell Receptor Signaling (AID 485345; active = well fitted curve in the direction sought with a large enough effect in the main read-out, with a control signal flat, not every such curve was filed as active)
# Procedure, shortened: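 TMD8 ABC-DLBCL cells with dox-inducible green luciferase–IκBα fusion and red native luciferase; compounds 46 uM–3 nM, 4 h at 37C with doxycycline in 0.5% FBS IMDM. Green/red ratio normalized to basal and 10 uM MG-132.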
# [3] = molecular target: Thioredoxin reductase 1, cytoplasmic (Rattus norvegicus) (UniProt O89049); experiment: qHTS Assay for Substrates of Mammalian Selenoprotein Thioredoxin Reductase 1 (TrxR1) (AID 488772);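 note: NADPH fluorescence in the first read after selenite addition and not the 8 min delta; a drop in NADPH fluorescence below the no-compound background marks a TrxR1 substrate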
# Procedure, shortened: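 Quantitative HTS in Tris-HCl buffer at pH 7.5 with EDTA and Tween-20, using rat TrxR1, 400 uM NADPH and 400 uM selenite (final). A fall in initial NADPH fluorescence relative to background marked substrate behaviour.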
# [4] = molecular target: Thioredoxin reductase 1, cytoplasmic (Rattus norvegicus) (UniProt O89049); experiment: qHTS Assay for Inhibitors of Mammalian Selenoprotein Thioredoxin Reductase 1 (TrxR1) (AID 488773);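 note: drop in NADPH fluorescence over an 8 min run after selenite addition; nearly all actives have a fitted effect of over 40% in size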
# Procedure, shortened: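 Steps: enzyme (90 nM) plus NADPH (400 uM final), 5 min at ~22 deg C; compound added, 15 min; selenite (400 uM final) added; fluorescence followed for 8 min. Concentration-response curves derived from the normalized delta values.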
# [5] = molecular target: Flap endonuclease 1 (Homo sapiens) (UniProt P39748); experiment: qHTS Validation Assay for the Inhibitors of Human Flap endonuclease 1 (FEN1) (AID 488816)
# Procedure, shortened: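 FEN1, dispensed as a 10 nM reagent, was preincubated with pin-transferred compounds for 15 min at room temperature before substrate was added (50 nM final). Plates were read at 0 and 15 min, and a four-parameter Hill equation was fitted to the concentration-response data.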
# [6] = molecular target: M-phase phosphoprotein 8 (Homo sapiens) (UniProt Q99549); experiment: qHTS Validation Assay for Inhibitors for MPP8 Chromodomain Interactions with Methylated Histone Tails (AID 488949); note: nearly all actives have a fitted effect of over 55% in size; note: potency is the fitted concentration of half-maximal effect
# Procedure, shortened: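 AlphaScreen read-out: streptavidin donor and nickel chelate acceptor beads (final 10 ug/mL), 30 min in the dark at RT. Complex of 50 nM MPP8 and 50 nM b-H3(1-18)K9me3 peptide had been exposed to compounds for 30 min beforehand.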
# [7] = molecular target: Chromobox protein homolog 1 (Homo sapiens) (UniProt P83916); experiment: qHTS Validation Assay for Inhibitors of HP1-beta Chromodomain Interactions with Methylated Histone Tails (AID 488953);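 note: loss of AlphaScreen luminescence from HP1-beta binding biotinylated H3K9me3 peptide; nearly all actives have a fitted effect of over 50% in size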
# Procedure, shortened: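 HP1-beta (50 nM) preformed 30 min with biotinylated H3(1-18)K9me3 peptide (50 nM) in PBS pH 7.4, 0.01% Tween-20. Compounds added for 30 min at room temperature. Complex disruption read by AlphaScreen with streptavidin donor/nickel chelate acceptor beads (10 ug/mL each).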
# [8] = molecular target: Methanococcus maripaludis chaperonin (MmCpn) (UniProt Q6LX38); experiment: High-Throughput Screening for Modulators of Cytosolic Chaperonin Activity: MmCpn Primary Screen (AID 488978);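 note: 50 nM MmCpn enzyme hydrolysing 30 µM ATP at 37 °C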
# Procedure, shortened: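 ADP formation read by HTRF Transcreener, 665/590 nm emission after 320 nm excitation. Enzyme: archaeal chaperonin at 50 nM final; substrate ATP 30 uM final; 10 min, 37C, after 5 min compound preincubation at RT.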
# [9] = molecular target: D(1A) dopamine receptor (Homo sapiens) (UniProt P21728); experiment: HTS Assay for Allosteric Agonists of the Human D1 Dopamine Receptor: Primary Screen for Agonists (AID 488981)
# Procedure, shortened: (§1)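 Tetracycline-induced HEK293 T-REx cells force-coupled to calcium signalling were incubated overnight at 30 C and dye-loaded at room temperature. Calcium flux over 180 s after compound addition flagged agonists; a further 180 s read after EC20 dopamine flagged potentiators.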
# [10] = molecular target: D(1A) dopamine receptor (Homo sapiens) (UniProt P21728); experiment: HTS Assay for Allosteric Agonists of the Human D1 Dopamine Receptor: Primary Screen for Potentiators (AID 488982)
# Procedure, shortened: as §1
# [11] = molecular target: D(1A) dopamine receptor (Homo sapiens) (UniProt P21728); experiment: HTS Assay for Allosteric Agonists of the Human D1 Dopamine Receptor: Primary Screen for Antagonists (AID 488983);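 note: calcium flux response to an EC80 dopamine challenge measured with no-wash dye; nearly all actives have a fitted effect of over 65% in size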
# Procedure, shortened: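 Tetracycline-induced HEK293 T-REx D1 line, force-coupled to calcium flux, read with no-wash calcium dye. Compound added after 10 s baseline, read 180 s for agonism, then EC80 dopamine added and read a further 180 s.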
# [12] = Validation screen for small molecules that induce genotoxicity in human embryonic kidney (HEK293T) cells expressing luciferase-tagged ELG1 (AID 493106)
# Procedure, shortened: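 HEK293T cells expressing luciferase-tagged ELG1, 2,000 cells/well, exposed to compound 16 hr at 37 °C, 5% CO2. Luciferase read after ONE-Glo, 30 min at room temperature; increased signal indicates genetic stress.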
# [13] = molecular target: ATPase family AAA domain-containing protein 5 (Homo sapiens) (UniProt Q96QE3); experiment: Validation screen for small molecules that inhibit ELG1-dependent DNA repair in human embryonic kidney (HEK293T) cells expressing luciferase-tagged ELG1 (AID 493107);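 note: cells co-treated with the DNA-damaging agent 5-fluorouridine alongside compound; inhibitors lower the ELG1-luciferase luminescence signal; nearly all actives have a fitted effect of over 70% in size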
# Procedure, shortened: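 HEK293T cells expressing luciferase-tagged ELG1, 2,000 per well, treated with 5-fluorouridine plus compound for 16 h at 37 C. ONE-Glo luminescence after 30 min at room temperature reports ELG1 reporter level.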
# [14] = Quantitative high throughput screen for delayed death inhibitors of the malarial parasite plastid, 96 hour incubation (AID 488745); note: nearly all actives have a fitted effect of over 70% in size
# Procedure, shortened: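 Luciferase-expressing P. falciparum in erythrocytes (2% hematocrit, 0.1% parasitemia) incubated with compound for 96 h at 37 C, 5% CO2, in RPMI 1640 with 0.5% Albumax. Growth inhibition read as decreased luminescence.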
# [15] = Quantitative high throughput screen for delayed death inhibitors of the malarial parasite plastid, 48 hour incubation (AID 488752); note: nearly all actives have a fitted effect of over 65% in size
# Procedure, shortened: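 Erythrocytes infected with firefly luciferase-expressing P. falciparum (2% hematocrit, 0.1% parasitemia) cultured with compound for 48 h at 37 C, 5% CO2, in RPMI 1640/0.5% Albumax. Growth inhibition read as loss of luminescence.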
# [16] = molecular target: Transient receptor potential cation channel subfamily V member 1 (Homo sapiens) (UniProt Q8NER1); experiment: HTS Assay for Compounds that Act as Enhancers of the Vanilloid Receptor 1 (AID 488979)
# Procedure, shortened: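 TRPV1-expressing cells loaded with Fluo-8 calcium dye; compounds added and calcium influx read kinetically for 3 min (agonist phase), then capsaicin at EC20 added and read 2 min more for enhancement. Fluorescence ex 480/em 520 nm.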
# [17] = molecular target: Thyrotropin receptor (Homo sapiens) (UniProt P16473); experiment: qHTS Assay for Antagonists of the Thyroid Stimulating Hormone Receptor (AID 488980)
# Procedure, shortened: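 TSHR-HEK293 cells; 70 uM RO 20-1724 PDE inhibitor; compound + EC80 TSH (4 nM final); anti-cAMP cryptate antibody/cAMP-d2 in lysis buffer, 30 min RT; HTRF 665/620 nm read.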
# [18] = molecular target: Tyrosyl-DNA phosphodiesterase 1 (Homo sapiens) (UniProt Q9NUW8); experiment: Confirmation Assay for Inhibitors of Tyrosyl-DNA Phosphodiesterase (TDP1) (AID 489007); conditions: recombinant human TDP1 enzymatic activity, dose-response; note: potency is the fitted concentration of half-maximal effect; nearly all actives have a fitted effect of over 40% in size
# Procedure, shortened: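 Recombinant human Tdp1 (1 nM final), expressed in E. coli, preincubated 15 min with compound. Then 15 nM 5'-biotin/3'-phosphotyrosine-FITC DNA substrate added for 5 min at room temperature. AlphaScreen beads (10 ug/ml) added for 10 min; cleavage gives signal loss.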
# [19] = molecular target: Beta-2 adrenergic receptor (Homo sapiens) (UniProt P07550); experiment: qHTS validation assay of beta-arrestin-biased ligands of beta2-adrenergic receptor (AID 485366)
# Procedure, shortened: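 Arrestin-recruitment (Tango) reporter: ligand-bound beta2-AR recruits beta-arrestin, releasing tTA, which upregulates luciferase. Titrations of up to 46 microM incubated 18 hr at 37 degrees C before luminescent readout.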
# [20] = molecular target: ATP-dependent 6-phosphofructokinase (Trypanosoma brucei brucei) (UniProt O15648); experiment: qHTS Validation Assay to Find Inhibitors of T. brucei phosphofructokinase (AID 485368); conditions: T. brucei PFK enzyme assay, qHTS 7-point titration; at 57.5 µM (top of the series)
# Procedure, shortened: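 Steps: substrate mix (0.5 mM F6P, 0.1 mM ATP, MgCl2, TEA pH 8.0); compound; 1.25 nM T. brucei PFK; 45 min RT; ATP depletion 10 min; ADP-to-ATP detection 10 min; luminescence read; curve fitting and classification.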
# Sequence of D(1A) dopamine receptor (Homo sapiens) (P21728 whole entry, looked up): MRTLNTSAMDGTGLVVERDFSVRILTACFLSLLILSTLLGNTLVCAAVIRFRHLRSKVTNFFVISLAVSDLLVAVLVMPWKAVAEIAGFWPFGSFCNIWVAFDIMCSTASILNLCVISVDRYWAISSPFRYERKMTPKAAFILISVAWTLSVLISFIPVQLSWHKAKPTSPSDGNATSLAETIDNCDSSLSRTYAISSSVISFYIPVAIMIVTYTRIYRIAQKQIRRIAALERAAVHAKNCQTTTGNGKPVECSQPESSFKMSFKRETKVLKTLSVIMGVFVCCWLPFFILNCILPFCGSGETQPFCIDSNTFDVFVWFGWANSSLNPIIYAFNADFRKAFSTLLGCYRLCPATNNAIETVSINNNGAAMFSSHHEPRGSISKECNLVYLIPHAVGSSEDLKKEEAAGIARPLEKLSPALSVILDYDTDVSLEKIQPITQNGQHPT
# Sequence of M-phase phosphoprotein 8 (Homo sapiens) (Q99549 whole entry, looked up): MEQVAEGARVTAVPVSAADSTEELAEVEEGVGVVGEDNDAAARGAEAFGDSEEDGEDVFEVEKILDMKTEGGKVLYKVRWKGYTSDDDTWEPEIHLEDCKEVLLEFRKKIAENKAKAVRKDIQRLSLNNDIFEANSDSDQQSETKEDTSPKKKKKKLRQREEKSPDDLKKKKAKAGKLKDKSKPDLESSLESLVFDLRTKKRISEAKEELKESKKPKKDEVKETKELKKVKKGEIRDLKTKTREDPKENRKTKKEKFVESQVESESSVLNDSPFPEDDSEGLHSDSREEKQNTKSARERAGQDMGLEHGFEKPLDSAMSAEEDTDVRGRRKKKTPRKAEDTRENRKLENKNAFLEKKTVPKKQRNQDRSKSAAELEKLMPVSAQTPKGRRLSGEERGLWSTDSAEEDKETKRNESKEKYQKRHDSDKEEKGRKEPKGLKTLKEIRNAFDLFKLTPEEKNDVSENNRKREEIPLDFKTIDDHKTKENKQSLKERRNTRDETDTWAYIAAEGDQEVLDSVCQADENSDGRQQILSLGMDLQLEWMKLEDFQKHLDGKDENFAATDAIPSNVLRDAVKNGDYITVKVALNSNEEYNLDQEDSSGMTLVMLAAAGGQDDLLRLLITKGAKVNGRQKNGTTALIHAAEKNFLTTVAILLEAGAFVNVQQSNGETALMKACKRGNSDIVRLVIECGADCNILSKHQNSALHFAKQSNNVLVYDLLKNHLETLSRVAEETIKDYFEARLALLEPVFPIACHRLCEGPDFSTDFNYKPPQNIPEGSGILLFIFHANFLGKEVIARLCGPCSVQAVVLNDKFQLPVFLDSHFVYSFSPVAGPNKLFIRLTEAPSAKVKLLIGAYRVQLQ
# Sequence of Chromobox protein homolog 1 (Homo sapiens) (P83916 whole entry, looked up): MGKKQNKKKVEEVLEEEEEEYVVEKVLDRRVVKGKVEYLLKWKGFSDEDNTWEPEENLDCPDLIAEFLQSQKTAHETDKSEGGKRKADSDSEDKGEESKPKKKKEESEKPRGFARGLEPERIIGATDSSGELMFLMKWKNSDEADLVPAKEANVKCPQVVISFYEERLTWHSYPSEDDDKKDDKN
# Sequence of ATP-dependent 6-phosphofructokinase (Trypanosoma brucei brucei) (O15648 whole entry, looked up): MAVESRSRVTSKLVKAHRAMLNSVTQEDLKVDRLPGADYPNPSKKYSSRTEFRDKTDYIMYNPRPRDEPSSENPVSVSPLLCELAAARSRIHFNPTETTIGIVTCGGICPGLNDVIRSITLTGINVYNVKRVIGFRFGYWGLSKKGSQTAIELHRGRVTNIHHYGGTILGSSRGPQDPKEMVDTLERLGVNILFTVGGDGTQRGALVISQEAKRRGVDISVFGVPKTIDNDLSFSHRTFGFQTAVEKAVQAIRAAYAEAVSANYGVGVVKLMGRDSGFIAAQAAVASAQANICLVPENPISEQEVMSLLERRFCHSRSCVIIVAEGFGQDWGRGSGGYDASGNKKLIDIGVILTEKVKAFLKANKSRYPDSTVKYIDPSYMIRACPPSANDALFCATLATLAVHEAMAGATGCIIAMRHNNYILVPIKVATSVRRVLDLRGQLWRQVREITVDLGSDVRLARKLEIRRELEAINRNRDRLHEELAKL
# Sequence of Thioredoxin reductase 1, cytoplasmic (Rattus norvegicus) (O89049 whole entry, looked up): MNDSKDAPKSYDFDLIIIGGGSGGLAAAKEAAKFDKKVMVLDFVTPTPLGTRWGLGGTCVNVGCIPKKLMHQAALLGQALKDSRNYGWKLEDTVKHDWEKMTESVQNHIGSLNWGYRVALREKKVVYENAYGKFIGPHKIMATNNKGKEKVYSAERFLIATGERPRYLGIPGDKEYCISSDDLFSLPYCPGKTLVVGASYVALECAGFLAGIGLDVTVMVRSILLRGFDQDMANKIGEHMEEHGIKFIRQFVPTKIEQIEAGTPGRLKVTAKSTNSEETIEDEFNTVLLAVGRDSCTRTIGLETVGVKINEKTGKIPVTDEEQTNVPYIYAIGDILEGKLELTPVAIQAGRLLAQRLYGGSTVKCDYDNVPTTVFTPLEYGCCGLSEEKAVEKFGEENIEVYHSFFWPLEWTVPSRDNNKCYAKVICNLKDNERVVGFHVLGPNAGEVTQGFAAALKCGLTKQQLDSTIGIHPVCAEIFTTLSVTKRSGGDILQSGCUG
# Sequence of Methanococcus maripaludis chaperonin (MmCpn) (Q6LX38 1-543): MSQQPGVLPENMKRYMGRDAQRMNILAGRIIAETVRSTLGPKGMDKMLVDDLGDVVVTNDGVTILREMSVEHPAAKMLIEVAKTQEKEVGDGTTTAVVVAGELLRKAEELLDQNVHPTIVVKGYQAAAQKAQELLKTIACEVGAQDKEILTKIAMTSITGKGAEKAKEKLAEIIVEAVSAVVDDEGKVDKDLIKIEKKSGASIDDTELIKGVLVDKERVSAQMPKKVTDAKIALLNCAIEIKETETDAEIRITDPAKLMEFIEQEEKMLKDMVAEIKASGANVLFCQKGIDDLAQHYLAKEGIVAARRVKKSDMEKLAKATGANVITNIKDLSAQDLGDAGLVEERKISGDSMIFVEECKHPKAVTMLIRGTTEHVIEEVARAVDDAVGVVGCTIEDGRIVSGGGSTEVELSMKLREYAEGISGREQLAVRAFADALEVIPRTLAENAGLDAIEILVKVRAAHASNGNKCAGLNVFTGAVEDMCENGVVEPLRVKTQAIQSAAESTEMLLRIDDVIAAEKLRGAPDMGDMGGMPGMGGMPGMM
# Sequence of ATPase family AAA domain-containing protein 5 (Homo sapiens) (Q96QE3 whole entry, looked up, the tested form may be a part): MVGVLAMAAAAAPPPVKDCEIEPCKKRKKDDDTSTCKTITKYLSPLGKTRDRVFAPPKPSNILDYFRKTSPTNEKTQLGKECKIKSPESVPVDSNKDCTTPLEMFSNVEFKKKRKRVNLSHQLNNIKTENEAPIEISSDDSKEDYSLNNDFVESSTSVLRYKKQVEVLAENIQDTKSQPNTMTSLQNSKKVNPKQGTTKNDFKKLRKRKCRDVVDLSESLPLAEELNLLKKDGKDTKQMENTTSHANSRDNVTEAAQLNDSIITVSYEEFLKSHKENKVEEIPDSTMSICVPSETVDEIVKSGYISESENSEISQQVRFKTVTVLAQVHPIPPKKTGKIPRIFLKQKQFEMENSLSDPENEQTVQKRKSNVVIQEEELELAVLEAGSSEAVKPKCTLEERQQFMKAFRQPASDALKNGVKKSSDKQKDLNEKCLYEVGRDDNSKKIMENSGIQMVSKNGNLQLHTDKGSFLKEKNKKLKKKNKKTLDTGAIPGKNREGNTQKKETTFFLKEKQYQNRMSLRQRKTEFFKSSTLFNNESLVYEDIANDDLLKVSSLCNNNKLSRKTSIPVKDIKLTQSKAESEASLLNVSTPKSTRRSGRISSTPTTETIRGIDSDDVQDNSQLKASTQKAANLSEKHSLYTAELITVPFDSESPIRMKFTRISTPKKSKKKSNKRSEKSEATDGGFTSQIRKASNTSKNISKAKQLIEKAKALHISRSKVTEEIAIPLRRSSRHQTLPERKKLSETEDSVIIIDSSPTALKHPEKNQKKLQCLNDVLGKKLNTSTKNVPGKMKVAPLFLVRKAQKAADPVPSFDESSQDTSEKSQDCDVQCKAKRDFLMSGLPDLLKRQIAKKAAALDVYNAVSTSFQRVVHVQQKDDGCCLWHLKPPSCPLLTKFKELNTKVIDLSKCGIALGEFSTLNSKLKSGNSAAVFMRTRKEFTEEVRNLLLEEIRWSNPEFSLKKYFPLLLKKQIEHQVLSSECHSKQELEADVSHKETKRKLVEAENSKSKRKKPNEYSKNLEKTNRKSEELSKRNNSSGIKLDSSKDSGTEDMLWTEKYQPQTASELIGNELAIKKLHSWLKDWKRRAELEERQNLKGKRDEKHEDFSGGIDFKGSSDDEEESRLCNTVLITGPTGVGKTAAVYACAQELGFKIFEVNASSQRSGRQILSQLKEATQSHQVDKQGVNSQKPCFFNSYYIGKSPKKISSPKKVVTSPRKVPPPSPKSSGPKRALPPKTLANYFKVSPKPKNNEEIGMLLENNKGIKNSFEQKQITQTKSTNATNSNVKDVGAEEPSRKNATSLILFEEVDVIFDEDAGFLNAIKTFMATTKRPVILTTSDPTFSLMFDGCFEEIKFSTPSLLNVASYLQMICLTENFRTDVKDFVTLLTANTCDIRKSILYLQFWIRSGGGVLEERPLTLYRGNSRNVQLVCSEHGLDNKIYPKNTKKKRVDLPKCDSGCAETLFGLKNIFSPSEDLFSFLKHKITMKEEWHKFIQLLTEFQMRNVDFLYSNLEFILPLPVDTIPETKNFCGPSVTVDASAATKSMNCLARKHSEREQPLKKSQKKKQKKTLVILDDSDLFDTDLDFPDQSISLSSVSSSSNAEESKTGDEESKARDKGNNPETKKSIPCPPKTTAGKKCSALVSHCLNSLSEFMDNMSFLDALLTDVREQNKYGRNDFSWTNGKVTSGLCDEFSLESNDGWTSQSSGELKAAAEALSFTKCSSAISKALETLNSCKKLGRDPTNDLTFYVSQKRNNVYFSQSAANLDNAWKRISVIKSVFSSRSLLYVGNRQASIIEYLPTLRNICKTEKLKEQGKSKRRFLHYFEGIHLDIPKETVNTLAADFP
compound,measurement,setting,value
CCCCCCCC/C=C\CCCCCCCCN,Potency,[1],inactive
COc1cc(NS(=O)(=O)c2ccc(N)cc2)ncn1,Potency,[1],inactive
CCN(CC)CCOc1ccc2c(c1)C(=O)c1cc(OCCN(CC)CC)ccc1-2,Potency,[1],inactive
CCN(CC)CCOc1ccccc1C(=O)CCc1ccccc1,Potency,[1],inactive
NCCNc1cccc2ccccc12,Potency,[1],inactive
Cc1cccc(C)c1NC(=O)CN1CCCCCC1,Potency,[1],inactive
COc1cc(N)c(Cl)cc1C(=O)NC1CCN(Cc2ccccc2)CC1,Potency,[1],inactive
CC(C)(C)NC[C@H](O)COc1nsnc1N1CCOCC1,outcome,[2],inactive
same,outcome,[3],inactive
same,outcome,[4],inactive
same,outcome,[5],inactive
same,Potency,[6],inactive
same,outcome,[7],inactive
same,outcome,[8],inactive
same,outcome,[9],inactive
same,outcome,[10],inactive
same,outcome,[11],inactive
same,outcome,[12],inactive
same,outcome,[13],inactive
CC(=O)OCC1=C(C(=O)O)N2C(=O)[C@@H](NC(=O)CSc3ccncc3)[C@H]2SC1,outcome,[14],inactive
same,outcome,[15],inactive
same,Potency,[6],31.6 µM (active)
same,outcome,[16],inactive
same,outcome,[17],inactive
same,Potency,[18],2 µM (active)
COP(=O)(OC)OC(c1ccc(Cl)cc1)P(=O)(OC)OC (centres undefined),Potency,[1],inactive
CN=C(N)NCCC[C@H](N)C(=O)O,outcome,[2],inactive
same,outcome,[19],inactive
same,outcome,[20],inactive
same,outcome,[3],inactive
same,outcome,[4],inactive
same,outcome,[5],inactive
same,Potency,[6],inactive
same,outcome,[7],inactive
same,outcome,[8],inactive
same,outcome,[9],inactive
same,outcome,[10],inactive
same,outcome,[11],inactive
same,outcome,[12],inactive
same,outcome,[13],inactive
c1ccc(-c2nc[nH]c2-c2ccccc2)cc1,Potency,[1],inactive
CN(C)C(=O)Nc1ccc(Cl)c(Cl)c1,Potency,[1],inactive
NC(N)=NCc1cccc(I)c1,outcome,[19],inactive
same,outcome,[15],inactive
same,outcome,[3],inactive
same,outcome,[4],inactive
same,outcome,[5],inactive
same,Potency,[6],inactive
same,outcome,[7],inactive
same,outcome,[8],inactive
same,outcome,[16],inactive
same,outcome,[17],inactive
same,outcome,[9],inactive
same,outcome,[10],inactive
same,outcome,[11],inactive
same,Potency,[1],inactive
same,outcome,[12],inactive
same,outcome,[13],inactive
CCN(CC)CCOC(=O)C1(c2ccccc2)CCCC1,Potency,[1],inactive
COC(=O)C(c1ccccc1Cl)N1CCc2sccc2C1 (centres undefined),Potency,[1],inactive
CCCc1ncc(C[n+]2ccccc2C)c(N)n1,Potency,[1],inactive
O=C(Nc1ccc([N+](=O)[O-])cc1)Nc1ccc([N+](=O)[O-])cc1,Potency,[1],inactive
CCOC(=O)[C@H](CCc1ccccc1)N[C@@H](C)C(=O)N1[C@H](C(=O)O)C[C@H]2CCCC[C@@H]21,outcome,[2],inactive
same,outcome,[19],inactive
same,outcome,[20],inactive
same,outcome,[3],inactive
same,outcome,[4],inactive
same,outcome,[5],inactive
same,Potency,[6],inactive
same,outcome,[7],inactive
same,outcome,[8],inactive
same,outcome,[9],inactive
same,outcome,[10],inactive
same,outcome,[11],inactive
same,Potency,[1],inactive
same,outcome,[12],inactive
same,outcome,[13],inactive
CCCCCCCCCCCCOCCOCCOCCOCCOCCOCCOCCOCCOCCO,Potency,[1],inactive
CC(=O)O[C@H]1C[C@@H]2CC[C@@H]3[C@H](CC[C@@]4(C)[C@H]3C[C@H]([N+]3(C)CCCCC3)[C@@H]4OC(C)=O)[C@@]2(C)C[C@@H]1N1CCCCC1,Potency,[1],inactive
CC(C)Cc1ccc(CC(=O)O)cc1,Potency,[1],inactive
O=C(Oc1cccc2cccnc12)c1ccccc1,Potency,[1],inactive
NC(=O)c1ccccc1O,Potency,[1],inactive
Nc1ccc(S(=O)(=O)Nc2cnc3ccccc3n2)cc1,Potency,[1],inactive
CN1CCN(c2c(F)cc3c(=O)c(C(=O)O)cn4c3c2SCC4)CC1,Potency,[1],inactive
CCCCCCCCCCCCCCCC(=O)O,Potency,[1],inactive
Cc1ccc(S(=O)(=O)NC(=O)NC2CCCC2)cc1,Potency,[1],inactive
CN(C)CCOC(c1ccc(Cl)cc1)c1ccccn1 (centres undefined),Potency,[1],inactive
CC(=O)N[C@@H](CCC(=O)O)C(=O)O,Potency,[1],inactive
C/C=C/C=N/NC(=O)c1ccncc1,Potency,[1],inactive
COc1cc(C(=O)N2CCCCCCC2)cc(OC)c1OC,Potency,[1],inactive
O=S(=O)(O)c1ccc(O)cc1,Potency,[1],inactive
COc1cc(C)nc(-n2nc(C)cc2OC)n1,Potency,[1],inactive
CCCCCCCCCCCCCC(=O)OC(C)C,Potency,[1],inactive
CC(=O)Nc1ncc([N+](=O)[O-])s1,Potency,[1],inactive
